# Bioassay records deposited in PubChem BioAssay by National Center for Advancing Translational Sciences (NCATS).
# BAZ2B block: BAZ2B (human) inhibition | Q9UIF8 | AlphaScreen BAZ2B-H3K14Ac peptide displacement | Potency, µM (doses to about 114 µM), inactives show at the highest dose activity change, negative = inhibition, most hits filed as inhibitors | actives 4.4% (n = 360,000); further: on the % scale 0 is the no-effect control and ±100 the full control effect; nearly all actives have a fitted effect of over 60% in size
#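 AlphaScreen displacement: compounds (up to 110uM) incubated 30 min at room temperature with a preformed 50 nM BAZ2B/50 nM biotinylated H3K14Ac peptide complex in PBS pH 7.4 with Tween-20. Donor and acceptor beads at 10 ug/mL final added, 20 min light-protected before reading.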
# L3MBTL1 inh: blocks human L3MBTL1 | Q9Y468 | AlphaScreen L3MBTL1–H3K9me1 peptide binding | Potency, µM (top dose mostly 57.1 µM), for the others: at the top dose activity, negative = inhibition, most hits filed as inhibitors | actives 0.66% (n = 230,000) | AID 485360; further: on the % scale 0 is the no-effect control and ±100 the full control effect; nearly all actives have a fitted effect of over 60% in size
#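 AlphaScreen proximity signal between nickel-chelate acceptor and streptavidin donor beads (final 10 ug/mL) reports binding of 50 nM L3MBTL1 to 75 nM biotin-H3 K9me1 peptide; complex incubated with compounds 30 min at room temperature; cefsulodin titration as control.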
# HP1b chromo inh: HP1-beta chromodomain-methylated histone interaction inhibition | P83916 | AlphaScreen HP1-beta / biotin-H3K9me3 peptide binding | Potency, µM (titrated, usually from 114 µM), inactives show top-dose activity change, negative = inhibition, usual class: inhibitors | actives 0.56% (n = 390,000); further: nearly all actives have a fitted effect of over 70% in size
#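 Compound inhibition of the preformed complex between 50 nM HP1-beta and 50 nM biotinylated H3K9me3 peptide was read by AlphaScreen. Buffer was PBS pH 7.4 with 0.01% Tween-20. Incubations ran 30 min at room temperature, with 10 ug/mL donor/acceptor beads.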
# JMJD2A Tudor inh: inhibitors of human JMJD2A Tudor domain. O75164. AlphaScreen JMJD2A-Tudor / H3K4me3 peptide binding. Potency, µM (titrated, usually from 114 µM), for inactives: at the top dose activity change, negative = inhibition, usual class: inhibitors. actives 4.4% (n = 390,000). AID 504339; further: on the % scale 0 is the no-effect control and ±100 the full control effect; nearly all actives have a fitted effect of over 50% in size
# Target sequence (O75164 whole entry, looked up, the tested form may be a part): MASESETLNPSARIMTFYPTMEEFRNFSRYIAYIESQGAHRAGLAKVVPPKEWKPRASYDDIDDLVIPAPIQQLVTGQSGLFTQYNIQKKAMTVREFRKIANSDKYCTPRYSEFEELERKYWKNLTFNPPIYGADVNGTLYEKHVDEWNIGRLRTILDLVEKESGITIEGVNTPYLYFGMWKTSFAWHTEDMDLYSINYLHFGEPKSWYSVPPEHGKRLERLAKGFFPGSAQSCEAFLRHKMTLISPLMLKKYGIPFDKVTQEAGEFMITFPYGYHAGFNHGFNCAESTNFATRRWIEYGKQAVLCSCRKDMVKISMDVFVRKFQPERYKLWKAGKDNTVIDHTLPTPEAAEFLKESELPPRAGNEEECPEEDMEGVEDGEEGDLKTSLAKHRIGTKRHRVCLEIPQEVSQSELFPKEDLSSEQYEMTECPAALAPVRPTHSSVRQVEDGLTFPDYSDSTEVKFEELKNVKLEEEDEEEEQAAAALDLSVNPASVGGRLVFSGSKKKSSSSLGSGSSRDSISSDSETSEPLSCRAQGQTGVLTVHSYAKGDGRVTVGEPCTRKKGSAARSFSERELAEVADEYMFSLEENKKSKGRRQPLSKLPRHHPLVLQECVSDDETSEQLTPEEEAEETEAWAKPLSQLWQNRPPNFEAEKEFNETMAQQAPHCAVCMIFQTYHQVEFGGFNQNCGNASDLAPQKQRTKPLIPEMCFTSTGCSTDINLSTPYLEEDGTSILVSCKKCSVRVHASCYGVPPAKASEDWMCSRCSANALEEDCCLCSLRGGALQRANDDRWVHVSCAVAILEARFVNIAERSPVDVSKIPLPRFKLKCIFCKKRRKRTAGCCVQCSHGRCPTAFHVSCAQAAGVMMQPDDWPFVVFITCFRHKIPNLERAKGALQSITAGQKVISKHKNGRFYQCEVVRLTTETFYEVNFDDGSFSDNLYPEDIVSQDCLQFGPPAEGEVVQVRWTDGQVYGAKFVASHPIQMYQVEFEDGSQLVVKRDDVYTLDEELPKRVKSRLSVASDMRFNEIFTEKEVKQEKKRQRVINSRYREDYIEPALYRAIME
# G9a inh: blocks human histone lysine methyltransferase G9a. AID 504332. G9a H3K9 monomethylation, AlphaScreen, 2 h. actives 8.8% (n = 350,000). Q96KQ7. Potency, µM (doses to about 102 µM), for the others: top-dose activity, negative = inhibition, actives largely listed as inhibitors; further: on the % scale 0 is the no-effect control and ±100 the full control effect; nearly all actives have a fitted effect of over 75% in size
#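 Chemiluminescent proximity detection of H3K9 monomethylation, read after 10 min bead incubation in the dark. Reaction: 20 nM G9a, 500 nM biotin-H3K9 peptide, 20 uM SAM cofactor, 2 h, room temperature, following 15 min enzyme-compound preincubation.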
# Sfp PPTase inh: blocks B. subtilis Sfp PPTase activity; Q9F4F7; Biochemical Sfp PPTase activity, qHTS; Potency, µM, inactives show largest response in the series, negative = inhibition, usual class: inhibitors; actives 3.5% (n = 310,000);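 further: the enzyme is Sfp with the accession as filed and its product quenches rhodamine fluorescence; 0% = enzyme reaction without inhibitor and -100% = no enzyme wells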
#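 Fluorescence-quenching assay: 15 nM Sfp-PPTase preincubated 15 min at room temperature with compound, then 5 uM rhodamine-CoA and 12.5 uM BHQ-2-labelled YbbR peptide added. Fluorescence (ex 525/em 598 nm) read at start and after 30 min; difference gives rate.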
# An asterisk follows results filed as active; ? = inconclusive; / = no result shown; [ ] = another dose, or the depositor's remark. In the library only some 12% were active in any assay of this set; here they are far more common. The call rests on the fitted dose curve; in most records, active means well fitted curve in the direction sought with a large enough effect; inconclusive means small, poorly fitted or top-dose-only effect, or another doubt; inactive means no such curve, though single readings can be large; an effect the other way counts as inactive or inconclusive. Potency means the concentration at half of the fitted maximal effect.
SMILES,BAZ2B block,L3MBTL1 inh,HP1b chromo inh,JMJD2A Tudor inh,G9a inh,Sfp PPTase inh
C=C1C[C@@]23C[C@@]1(O)CCC2[C@@]12C=CC(O)[C@](C)(C(=O)O1)C2C3C(=O)O (some centres not stated),/,/,/,/,/,-1%
CCOc1ccc(C(=O)N(Cc2nc(-c3cccc(C)c3)no2)C(C)C)cc1,75%,/,90%,3%,55%[59 µM],/
O=C(NCCCN1CCOCC1)c1onc(CSc2ccccc2)c1C(=O)NCCCN1CCOCC1,/,/,9%,-20%,/,/
CCC1CCCCN1C(=O)Cn1c(=O)oc2cc(S(=O)(=O)N3CCCCC3)ccc21 (configuration not stated),4%,/,11%,-6%,10%[59 µM],/
Cc1c(Cl)cccc1N1C(N)=C(C#N)C(c2cc(CN3CCOCC3)cs2)C2=C1CCCC2=O (configuration not stated),-32%,/,36%,-34%,0%[59 µM],/
CCOc1cccc(OCCCn2c(-c3ccc(Br)cc3)nc3ccccc3c2=O)c1,7%,/,101%,39%,1%[59 µM],/
Cc1ccccc1-c1noc(-c2cccnc2N(C)Cc2ccc(Cl)cc2)n1,-1%,/,34%,-9%,-8%[59 µM],/
NCCCC[C@H](NC(=O)[C@H](Cc1c[nH]c2ccccc12)NC(=O)[C@H](CC(=O)O)NC(=O)[C@H](Cc1cnc[nH]1)NC(=O)[C@H](CO)NC(=O)[C@H](Cc1c[nH]c2ccccc12)NC(=O)[C@H](Cc1cnc[nH]1)NC(=O)[C@@H]1CCC(=O)N1)C(=O)N1CCC[C@H]1C(=O)NCC(N)=O,/,/,/,/,/,-26%
CC1(C)Cc2nc3sc(C(=O)NCCO)c(N)c3cc2CO1,11%,-3%,18%,-22%,11µM*,?
Cc1cc(C)c(C)c(OCCOCCNCc2ccccc2)c1,?,6%,-17%,79µM*,?,-18%
Cc1ccc(S(=O)(=O)N2CCOCC2)cc1NC(=O)COC(=O)CSc1ccc(Br)cc1C,-2%,/,15%,-29%,18µM*,1%
CCCN1CNc2c(c(=O)[nH]c(=S)n2CCc2ccc(Cl)cc2)C1,/,/,29%,-16%,/,/
Cc1sc2nc(CSC(C)C(=O)Nc3cc(S(C)(=O)=O)ccc3Cl)[nH]c(=O)c2c1C (configuration not stated),-22%,?,10%,-9%,50µM*,/
Cn1c(=O)c(=O)n(C)c2cc(S(=O)(=O)N3CCCC3C(=O)Nc3cccc(F)c3)ccc21 (configuration not stated),-1%,/,32%,-11%,-29%[59 µM],/
COc1ccc(OC)c(CN2CCC(C(=O)N3CCN(c4ccccc4F)CC3)CC2)c1,?,-2%,?,1.4µM*,10µM*,0%
CCc1ccc(C2c3[nH]c4ccccc4c3CCN2C(=O)c2cc(C)nn2C)cc1 (configuration not stated),?,?,-9%,?,16µM*,-6%
CSc1ccc(NC(=O)NCCN2CCc3ccccc3C2)cc1,?,-14%,-5%,?,?,-28%
CC(C)N(Cc1ccccc1)C(=O)COC(=O)C1CCN(c2ccc(C(F)(F)F)cn2)CC1,6%,15%,?,11%,35µM*,/
O=C(COc1coc(CN2CCc3ccccc32)cc1=O)N1CCCCC1,-5%,3%,9%,-22%,71µM*,/
COc1ccc(N2CCN(C(=O)C3CCCN(c4ncnc5c4nc4n5CCCCC4)C3)CC2)cc1 (configuration not stated),28µM*,/,-2%,?,/,2%
Oc1ccc(CNc2ccc(F)cc2)c2cccnc12,25µM*,32µM*,-25%,56µM*,1.6µM*,8%
COc1ccc(CCNC(=O)CSc2ccc(-c3ccco3)nn2)cc1,?,/,16%,-26%,-51%,-61%
CCc1cccc(C)c1NC(=O)CCn1nc(C)c2c(C)n(-c3ccccc3)nc2c1=O,-20%,/,4%,-27%,-27%[59 µM],/
COc1cc(NS(=O)(=O)c2ccc(NC(=S)NC(=O)c3sc4cc(F)ccc4c3Cl)cc2)nc(OC)n1,-29%,9%,?,?,?,50µM*
Cc1ccc(Sc2c(C)nn(C(C)(C)C)c2OC(=O)CC(C)C)cc1,84%,/,93%,70%,82%[59 µM],/
SMILES,BAZ2B block,L3MBTL1 inh,HP1b chromo inh,JMJD2A Tudor inh,G9a inh,Sfp PPTase inh
CCOc1cccc(/C=N/N=C/c2cccc(OCC)c2O)c1O,-2%,/,17%,-3%,21%,-18%
CCC(=O)Nc1ccc(N2CCCCC2)c(C(=O)Nc2ccccc2C)c1,?,/,21%,-32%,?,-6%
Cc1cccc(NC(=O)N2CCC(CN3CCOCC3)CC2)c1C,-1%,/,37%,-12%,0%[59 µM],/
COc1ccc(Br)cc1Cn1nnc(C(=O)Nc2cccc(SC)c2)c1N,-23%,/,22%,-15%,-6%[59 µM],/
CN(C)c1oc(/C=C/c2ccc(F)cc2)nc1C#N,-9%,/,15%,-3%,-25%[59 µM],/
COC(=O)C(N)Cc1ccc(O)c(O)c1 (configuration not stated),-31%,/,0%,-15%,?,-23%
CC(=O)C1=C(C)OC(N)=C(C#N)C1c1ccncc1 (configuration not stated),9%,-14%,45%,-5%,?,?
Cc1cc(NC(=O)CSc2nc3c(c(-c4cccnc4)c2C#N)CCC3)no1,79µM*,0%,22%,?,18%[59 µM],2%
CCNc1ccc(S(=O)(=O)N(C)C)cc1NCC(=O)Nc1ccccc1Cl,?,-12%,-24%,?,40µM*,2%
CN(C)C(=S)Nc1ccc2c(c1)OCO2,-22%,0%,-35%,-3%,8.9µM*,22µM*
Cc1ccc2nc(SCC(=O)Nc3ccc4[nH]c(=O)[nH]c4c3)[nH]c2c1,-22%,-9%,4%,-25%,7.9µM*,/
O=C(/C=C/c1ccco1)Nc1ccccc1N1CCCCC1,?,-24%,?,-23%,50µM*,-21%
CCOC(=O)C(CC)N1CCN(Cc2ccc(F)cc2)C(=O)C1=O (configuration not stated),-1%,/,37%,4%,9%[12.7 µM],/
COc1ccc(C2c3c(ncn(CCCO)c3=N)Oc3ccc4ccccc4c32)cc1OC (configuration not stated),?,-23%,8%,-26%,?,0%
CCCOc1ccc(OCCOCCNCc2ccccc2)cc1,?,-2%,?,18µM*,32µM*,-16%
CCOC(=O)C1=C(Cc2ccc(OC)cc2)C(=O)c2ccccc2C1=O,22µM*,/,18µM*,40µM*,2.8µM*,10µM*
